Assay results published in PubChem BioAssay (EPA / NIEHS).
Where “and” joins values, the source holds several entries; their conditions need not be identical. Equal values may be shown once. Inconclusive results are not listed. Where a structure was tested more than once in an assay, its records may differ in their call. Calls of active or inactive are those of the source. Rule for the calls, unless noted: active = hit-call score of the fitted dose curve at least 0.9, where 1 is the maximum; inconclusive = response in the unintended direction; inactive = score below 0.9.

Columns and labels:
[1] = BSK_4H_Eotaxin3: BioMAP Diversity Plus: 4H Assay for Eotaxin 3 Biomarker Activity (AID 2283000; active = hit-call score of the fitted dose curve at least 0.9, where 1 is the maximum; inactive = score below 0.9); conditions: primary human endothelial cells (HUVEC); actives raise or lower the signal
Outline: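 Readout is Eotaxin-3 (CCL26) level by ELISA in primary human umbilical vein endothelial cells harvested 24 h after chemical exposure; activity fitted in both directions against DMSO control.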

[2] = target: human Peroxisome Proliferator-activated Receptor alpha (PPARa), PPARA (gene 5465) (UniProt Q07869); experiment: ATG_PPARa_TRANS: Attagene TRANS-FACTORIAL HepG2 Assay for human Peroxisome Proliferator-activated Receptor alpha (PPARa) (AID 2283001);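 for AC50: potency for gain of reporter signal over DMSO so agonist or activator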
Outline: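 HepG2 cells transiently transfected with multiplexed GAL4-UAS reporter units and chimeric NR-Gal4 constructs were dosed for 24 h. Reporter mRNA was measured by RT-PCR with fluorescent labelling and capillary electrophoresis; gain of signal fitted against DMSO.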

[3] = target: human Peroxisome Proliferator-activated Receptor delta (PPARd), PPARD (gene 5467) (UniProt Q03181); experiment: ATG_PPARd_TRANS: Attagene TRANS-FACTORIAL HepG2 Assay for human Peroxisome Proliferator-activated Receptor delta (PPARd) (AID 2283002)
Outline: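 Measured quantity: GAL4-UAS reporter transcript induction in HepG2 after 24 h chemical dosing, with NR-Gal4 chimeras supplied by transient transfection. Detection by RT-PCR and capillary electrophoresis; upward fit against DMSO.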

[4] = read-out: Intercellular Adhesion Molecule 1 (ICAM1), ICAM1 (gene 3383); experiment: BSK_3C_ICAM1: BioMAP Diversity Plus: 3C Assay for Intercellular Adhesion Molecule 1 (ICAM1) Biomarker Activity (AID 2283003; active = hit-call score of the fitted dose curve at least 0.9, where 1 is the maximum; inactive = score below 0.9); conditions: primary human endothelial cells (HUVEC); actives raise or lower the signal
Outline: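 Primary human umbilical vein endothelial cells in the BioMAP 3C system were exposed to chemicals for 24 h, then ICAM-1 was quantified by ELISA. Activity was fitted bidirectionally against the DMSO negative control baseline.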

[5] = target: human Retinoic Acid Receptor beta (RARb), RARB (gene 5915) (UniProt P10826); experiment: ATG_RARb_TRANS: Attagene TRANS-FACTORIAL HepG2 Assay for human Retinoic Acid Receptor beta (AID 2283004)
Outline: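 Readout is reporter mRNA induction: RNA reverse-transcribed, PCR-amplified, FAM-labelled, HpaI-cut and resolved by capillary electrophoresis. Transiently transfected HepG2 cells carrying exogenous NR–Gal4 chimeras were dosed for 24 h; activity fitted upward relative to DMSO.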

[6] = target: Retinoic acid receptor alpha (Homo sapiens) (UniProt P10276); experiment: ATG_RARa_TRANS: Attagene TRANS-FACTORIAL HepG2 Assay for human Retinoic Acid Receptor alpha (RARa) (AID 2283005)
Outline: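 HepG2 cells transiently transfected with multiple reporter units expressing chimeric RARα-GAL4 fusion, with GAL4-UAS-driven reporters. After 24 h compound exposure, reporter mRNA induction quantified by RT-PCR and capillary electrophoresis with fluorescent labeling; gain-of-signal fitted relative to DMSO control.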

[7] = BSK_3C_Proliferation: Cell Proliferation Assessment in the BioMAP Diversity Plus: 3C Assay (AID 2283006; active = hit-call score of the fitted dose curve at least 0.9, where 1 is the maximum; inactive = score below 0.9;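 for AC50: potency may reflect either rise or fall in cell number versus DMSO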); conditions: primary human endothelial cells (HUVEC)
Outline: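 Human umbilical vein endothelial cells were grown sub-confluent and exposed to chemical for 48 h, then fixed with 10% TCA and stained with 0.1% sulforhodamine B; absorbance at 560 nm gave relative cell number, fitted bidirectionally against DMSO baseline.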

[8] = target: Peroxisome proliferator-activated receptor gamma (Homo sapiens) (UniProt P37231); experiment: ATG_PPARg_TRANS: Attagene TRANS-FACTORIAL HepG2 Assay for human Peroxisome Proliferator-activated Receptor-gamma (PPARg) (AID 2283007)
Outline: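 HepG2 cells are transiently transfected with GAL4-UAS reporter units driven by chimeric NR-Gal4 fusions and dosed for 24 h. Reporter mRNA is quantified by RT-PCR, 6-FAM labelling, HpaI digestion and capillary electrophoresis. Induction is scored against DMSO.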

[9] = target: Nuclear receptor subfamily 1 group I member 2 (Homo sapiens) (UniProt O75469); experiment: ATG_PXR_TRANS: Attagene TRANS-FACTORIAL HepG2 Assay for human Pregnane X Receptor (PXR) (AID 2283008)
Outline: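 Measures mRNA induction of a GAL4-UAS-driven reporter in human HepG2 cells transiently expressing PXR fused to Gal4, following 24 h treatment. DMSO served as negative control and baseline.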

[10] = target: human Retinoic Acid Receptor gamma (RARg), RARG (gene 5916) (UniProt P13631); experiment: ATG_RARg_TRANS: Attagene TRANS-FACTORIAL HepG2 Assay for human Retinoic Acid Receptor gamma (RARg) (AID 2283009);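 for AC50: AC50 is for reporter induction above DMSO meaning RARg activation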
Outline: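 HepG2 cells transiently transfected with multiplexed reporter units expressing chimeric RARg-GAL4 and GAL4-UAS-driven reporters; 24 h compound exposure. Reporter mRNA quantified by RT-PCR with fluorescent labelling and capillary electrophoresis; gain-of-signal fitted relative to DMSO baseline.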

Measured: AC50

Sequence of Peroxisome proliferator-activated receptor gamma (Homo sapiens) (P37231 whole entry, looked up, the tested form may be a part): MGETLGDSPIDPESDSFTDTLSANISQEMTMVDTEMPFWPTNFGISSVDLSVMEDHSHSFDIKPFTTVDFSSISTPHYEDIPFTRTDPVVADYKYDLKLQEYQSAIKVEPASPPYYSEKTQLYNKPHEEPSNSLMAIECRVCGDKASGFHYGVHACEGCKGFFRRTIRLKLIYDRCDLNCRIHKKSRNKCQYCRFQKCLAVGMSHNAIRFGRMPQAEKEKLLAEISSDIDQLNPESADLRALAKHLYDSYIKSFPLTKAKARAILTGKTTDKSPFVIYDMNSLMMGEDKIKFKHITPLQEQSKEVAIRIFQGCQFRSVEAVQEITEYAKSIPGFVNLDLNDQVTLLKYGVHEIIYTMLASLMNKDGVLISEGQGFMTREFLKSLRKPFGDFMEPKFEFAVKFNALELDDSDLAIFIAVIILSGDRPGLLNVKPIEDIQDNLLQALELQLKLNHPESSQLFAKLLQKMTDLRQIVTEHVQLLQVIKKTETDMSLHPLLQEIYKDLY
Sequence of Nuclear receptor subfamily 1 group I member 2 (Homo sapiens) (O75469 whole entry, looked up, the tested form may be a part): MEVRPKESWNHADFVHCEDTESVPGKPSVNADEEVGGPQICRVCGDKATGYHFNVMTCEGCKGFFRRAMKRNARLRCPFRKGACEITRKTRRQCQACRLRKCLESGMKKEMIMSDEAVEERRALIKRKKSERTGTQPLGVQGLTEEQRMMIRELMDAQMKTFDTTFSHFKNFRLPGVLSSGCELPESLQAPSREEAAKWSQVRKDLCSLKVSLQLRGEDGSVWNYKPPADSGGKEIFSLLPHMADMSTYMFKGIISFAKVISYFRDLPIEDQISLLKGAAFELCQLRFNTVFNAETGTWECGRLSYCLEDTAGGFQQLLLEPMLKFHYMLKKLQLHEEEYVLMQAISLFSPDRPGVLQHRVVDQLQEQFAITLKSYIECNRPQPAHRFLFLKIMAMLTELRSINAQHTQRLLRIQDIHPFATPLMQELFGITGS
Sequence of human Peroxisome Proliferator-activated Receptor alpha (PPARa), PPARA (gene 5465) (Q07869 whole entry, looked up, the tested form may be a part): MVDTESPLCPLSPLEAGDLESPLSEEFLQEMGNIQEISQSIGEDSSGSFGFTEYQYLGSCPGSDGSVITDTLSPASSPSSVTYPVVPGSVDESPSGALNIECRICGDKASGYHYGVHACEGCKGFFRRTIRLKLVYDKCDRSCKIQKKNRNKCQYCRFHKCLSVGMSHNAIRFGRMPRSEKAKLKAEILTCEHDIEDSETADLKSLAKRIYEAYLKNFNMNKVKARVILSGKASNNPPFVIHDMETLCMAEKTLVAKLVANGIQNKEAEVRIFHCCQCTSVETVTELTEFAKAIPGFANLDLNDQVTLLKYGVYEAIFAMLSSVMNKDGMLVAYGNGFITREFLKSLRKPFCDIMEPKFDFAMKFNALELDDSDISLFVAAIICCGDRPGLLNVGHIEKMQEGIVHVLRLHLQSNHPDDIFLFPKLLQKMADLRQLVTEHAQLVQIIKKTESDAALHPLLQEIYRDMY
Sequence of human Peroxisome Proliferator-activated Receptor delta (PPARd), PPARD (gene 5467) (Q03181 whole entry, looked up, the tested form may be a part): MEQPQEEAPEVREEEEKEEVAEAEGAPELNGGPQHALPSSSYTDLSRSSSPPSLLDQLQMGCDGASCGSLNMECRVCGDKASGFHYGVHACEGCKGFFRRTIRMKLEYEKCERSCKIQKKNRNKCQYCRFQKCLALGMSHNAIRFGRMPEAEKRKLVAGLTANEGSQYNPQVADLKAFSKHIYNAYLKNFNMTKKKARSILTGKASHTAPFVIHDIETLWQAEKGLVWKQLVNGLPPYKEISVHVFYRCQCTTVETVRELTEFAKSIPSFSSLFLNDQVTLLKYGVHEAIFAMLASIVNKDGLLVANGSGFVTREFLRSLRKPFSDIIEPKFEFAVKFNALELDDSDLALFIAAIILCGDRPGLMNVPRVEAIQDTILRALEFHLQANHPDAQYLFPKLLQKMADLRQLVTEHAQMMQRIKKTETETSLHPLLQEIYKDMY
Sequence of Retinoic acid receptor alpha (Homo sapiens) (P10276 whole entry, looked up, the tested form may be a part): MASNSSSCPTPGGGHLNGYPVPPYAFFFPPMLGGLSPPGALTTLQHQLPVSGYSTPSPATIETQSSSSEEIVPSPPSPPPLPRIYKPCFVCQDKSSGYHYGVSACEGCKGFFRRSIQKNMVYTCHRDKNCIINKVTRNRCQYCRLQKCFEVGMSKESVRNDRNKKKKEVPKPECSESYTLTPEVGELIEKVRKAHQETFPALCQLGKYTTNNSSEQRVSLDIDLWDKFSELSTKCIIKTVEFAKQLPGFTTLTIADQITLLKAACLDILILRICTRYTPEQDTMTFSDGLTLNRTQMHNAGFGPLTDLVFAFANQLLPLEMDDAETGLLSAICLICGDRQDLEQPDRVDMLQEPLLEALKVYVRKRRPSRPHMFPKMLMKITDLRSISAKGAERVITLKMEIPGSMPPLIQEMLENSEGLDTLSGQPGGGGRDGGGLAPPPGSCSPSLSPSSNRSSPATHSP
Sequence of human Retinoic Acid Receptor gamma (RARg), RARG (gene 5916) (P13631 whole entry, looked up, the tested form may be a part): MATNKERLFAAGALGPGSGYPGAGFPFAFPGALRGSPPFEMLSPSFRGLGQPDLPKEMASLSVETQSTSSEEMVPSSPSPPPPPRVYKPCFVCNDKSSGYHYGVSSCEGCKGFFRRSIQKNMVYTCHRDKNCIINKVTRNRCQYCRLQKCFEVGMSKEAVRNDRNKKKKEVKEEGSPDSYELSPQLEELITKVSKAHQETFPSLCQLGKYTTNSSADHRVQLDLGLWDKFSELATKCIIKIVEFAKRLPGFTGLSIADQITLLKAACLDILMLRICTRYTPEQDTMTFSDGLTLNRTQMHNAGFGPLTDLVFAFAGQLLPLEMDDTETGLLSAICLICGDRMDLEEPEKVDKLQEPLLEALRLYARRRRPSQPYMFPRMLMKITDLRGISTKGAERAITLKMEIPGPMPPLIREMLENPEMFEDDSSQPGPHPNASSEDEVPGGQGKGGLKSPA
Sequence of human Retinoic Acid Receptor beta (RARb), RARB (gene 5915) (P10826 whole entry, looked up, the tested form may be a part): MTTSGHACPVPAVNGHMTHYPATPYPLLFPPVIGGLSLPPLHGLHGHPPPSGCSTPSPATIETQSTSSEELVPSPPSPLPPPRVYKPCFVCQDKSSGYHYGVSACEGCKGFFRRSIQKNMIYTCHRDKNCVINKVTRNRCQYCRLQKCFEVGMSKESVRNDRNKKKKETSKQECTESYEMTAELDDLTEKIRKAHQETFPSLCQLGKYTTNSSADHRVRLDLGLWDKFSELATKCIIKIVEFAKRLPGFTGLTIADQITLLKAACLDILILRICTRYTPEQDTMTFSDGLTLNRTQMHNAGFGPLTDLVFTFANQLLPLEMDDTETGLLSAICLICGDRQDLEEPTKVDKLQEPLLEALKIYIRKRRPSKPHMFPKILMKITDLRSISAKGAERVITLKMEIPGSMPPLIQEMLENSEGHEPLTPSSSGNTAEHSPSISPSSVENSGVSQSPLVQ

O=C(O)C(F)(F)C(F)(F)C(=O)O
inactive: all assays above

CCCCN(CCCC)N=O
inactive: [1] | [2] | [4] | [7] | [9]

CN(C)C(=O)Cl
not listed: [3] | [8]
inactive: all other assays above

O=C(O)C(F)(OC(F)(F)C(F)(F)C(F)(F)F)C(F)(F)F (centres undefined)
inactive: [1] | [2] | [3] | [4] | [5] | [6] | [7] | [8] | [9] | [10]
active: [1] 8.11 µM | [2] 16.9 µM | [7] 0.22 µM | [8] 102 µM

CCOP(=S)(Oc1ccc([N+](=O)[O-])cc1)c1ccccc1 (centres undefined)
active: [7] 13.5 µM | [9] 1.2 µM
inactive: [1] | [3] | [4] | [8]

CC(C)Nc1ccc(Nc2ccccc2)cc1
active: [1] 8.74 µM | [4] 17.4 µM | [7] 1.82 µM | [8] 23.9 µM | [9] 2.71 µM
inactive: [2] | [5] | [6] | [10]

O=S1(=O)OCC2C(CO1)C1(Cl)C(Cl)=C(Cl)C2(Cl)C1(Cl)Cl (centres undefined)
active: [1] 13.1 µM | [7] 25.1 µM | [9] 2.37 µM
inactive: [3] | [4] | [10]

COC(=O)C(F)(F)C(F)(F)OC(F)(C(F)(F)F)C(F)(F)OC(F)=C(F)F (centres undefined)
inactive: [1] | [3] | [4] | [5] | [7]
active: [2] 8.47 µM and 26 µM and 10.1 µM | [3] 15.4 µM | [8] 124 nM and 241 nM and 127 nM | [9] 6.57 µM and 19.5 µM and 5.88 µM

CCOS(=O)(=O)OCC
inactive: [1] | [2] | [3] | [4] | [7]

Nc1ccc2ccccc2c1
active: [1] 9.1 µM
not listed: [3]
inactive: all other assays above

O=P(OCC(Br)CBr)(OCC(Br)CBr)OCC(Br)CBr (centres undefined)
inactive: [1] | [3] | [4]
active: [7] 11.9 µM | [8] 2.68 µM | [9] 0.224 µM

Cc1cccc(N)c1
inactive: [1] | [3] | [4] | [7] | [8] | [10]

COP(=O)(CCC(=O)NCO)OC
active: [1] 0.15 µM
inactive: [1] | [3] | [4] | [7] | [8]

CC(Cl)(Cl)C(=O)O
inactive: [1] | [4] | [7] | [8] | [9]

Cc1ccc(O)cc1C
not listed: [2] | [6] | [9]
inactive: all other assays above

CC(C)(C)c1ccc(O)cc1
active: [9] 14.8 µM
not listed: [5] | [6] | [10]
inactive: all other assays above

OCC(F)(F)OC(F)(F)C(F)(F)OC(F)(F)C(F)(F)OC(F)(F)F
active: [1] 22.3 µM and 42.2 µM | [4] 30 µM | [7] 15.5 µM and 26.1 µM
inactive: all other assays above

C=CC(=O)OCC(CC)(COC(=O)C=C)COC(=O)C=C
active: [1] 2.41 µM | [4] 2.71 µM | [7] 1.7 µM | [8] 24.3 µM | [9] 0.793 µM
inactive: [2] | [3] | [10]

CSC(C)(C)C=NO
inactive: [1] | [2] | [3] | [4] | [7]

C=CC(=O)OCC(F)(F)C(F)F
active: [1] 30 µM and 21 µM | [7] 30 µM and 36 µM | [8] 3.8 µM
inactive: [2] | [4] | [9] | [10]

c1ccc2c(c1)Nc1ccccc1S2
active: [7] 21.6 µM | [8] 26.7 µM | [9] 11.1 µM
inactive: [1] | [2] | [3] | [4]

CC(C)(C)OOC(C)(C)C
inactive: [1] | [3] | [4] | [7]

c1ccc(OP(Oc2ccccc2)Oc2ccccc2)cc1
inactive: [1] | [2] | [4] | [7] | [8] | [9]

OCC1CO1 (centres undefined)
inactive: [1] | [2] | [3] | [4] | [7] | [8]

CC(Cl)CN(C)C (centres undefined)
inactive: [1] | [3] | [4] | [7]

CCCCN(CCCC)SN(C)C(=O)Oc1cccc2c1OC(C)(C)C2
inactive: [3]
active: [1] 29.3 µM | [4] 29.8 µM | [7] 19.8 µM | [8] 12.3 µM | [9] 16 µM

COP(=O)(O)OC
active: [9] 27.2 µM
not listed: [2] | [5]
inactive: all other assays above

CC(Cc1ccc(OCC(=O)O)cc1)NCC(O)c1csc(C(F)(F)F)n1 (centres undefined)
inactive: [1] | [4] | [7] | [8]

CCOP(=S)(NC(C)C)Oc1ccccc1C(=O)OC(C)C (centres undefined)
inactive: [1] | [3] | [4] | [7]
active: [8] 8.99 µM | [9] 0.599 µM

CCOC(=O)c1ccccc1C(=O)OCC
inactive: [1] | [2] | [4] | [5] | [7] | [9]

[N-]=[N+]=[N-]
inactive: [1] | [2] | [3] | [4] | [7]

CCN(CC)c1ccccc1
inactive: [1] | [2] | [4] | [7] | [9]

O=c1ssc(Cl)c1Cl
active: [1] 4.22 µM | [4] 11.3 µM | [7] 1.45 µM | [8] 33.4 µM
inactive: [3] | [9]

Cc1c([N+](=O)[O-])cc2c(c1[N+](=O)[O-])C(C)(C)CC2(C)C
active: [1] 2.15 µM | [7] 2.4 µM | [9] 0.862 µM | [10] 2.08 µM
not listed: [2]
inactive: all other assays above

Nc1ccc([N+](=O)[O-])cc1Cl
inactive: [1] | [3] | [4] | [7] | [8] | [9]

c1ccc2c(c1)sc1ccccc12
not listed: [3] | [5] | [6]
inactive: all other assays above

CCNc1nc(Cl)nc(NC(C)(C)C)n1
active: [9] 4.35 µM
not listed: [2]
inactive: all other assays above

CCCCOCCOP(=O)(OCCOCCCC)OCCOCCCC
active: [8] 58.7 µM
inactive: all other assays above

O=C(O)C(F)(F)OC(F)(F)C(F)(F)OC(F)(F)C(=O)O
inactive: [1] | [2] | [3] | [4] | [7] | [9]

CC(O)C(F)(F)C(F)(F)F (centres undefined)
not listed: [1] | [3] | [10]
inactive: all other assays above

O=C(O)C(F)(F)OC(F)(F)C(F)(F)OC(F)(F)F
active: [2] 17.9 µM and 15.4 µM | [8] 122 µM and 84.6 µM
inactive: [3] | [4] | [6] | [7] | [9]

CCCCC(CC)COC(=O)c1c(Br)c(Br)c(Br)c(Br)c1C(=O)OCC(CC)CCCC (centres undefined)
inactive: [2] | [3] | [4] | [7] | [8] | [9]

CCOP(=S)(OCC)SCS(=O)(=O)CC
active: [9] 5.73 µM
not listed: [1] | [5] | [6]
inactive: all other assays above

O=C(O)C=CC(F)(C(F)(F)F)C(F)(F)F
not listed: [1] | [5] | [6]
inactive: all other assays above

Oc1ccc(I)cc1
inactive: [2] | [3] | [8] | [9]

CC(=O)CCc1ccc2c(c1)OCO2
inactive: [2] | [3] | [6] | [8] | [9]

N#Cc1c(-c2ccc(Cl)cc2)[nH]c(C(F)(F)F)c1Br
active: [7] 0.393 µM | [8] 0.573 µM | [9] 0.585 µM
not listed: [1]
inactive: all other assays above

O=c1[nH]c2ccccc2c(=O)o1
inactive: [2] | [3] | [6] | [8] | [9] | [10]

c1nc[nH]n1
inactive: [2] | [4] | [7] | [8] | [9]

CCCCOCC1CO1 (centres undefined)
inactive: [2] | [3] | [8] | [9]

CC(C)CBr
inactive: [2] | [3] | [5] | [8] | [10]

ClC(Cl)(Cl)c1ccccc1
inactive: [2] | [3] | [4] | [7]

O=[N+]([O-])c1ccc(Cl)c(Cl)c1
active: [8] 16 µM
inactive: [1] | [4] | [7] | [10]

Clc1ccc(Oc2ccccc2)cc1
inactive: [2] | [3] | [5] | [8] | [9]

N#C/C=C/c1ccccc1
active: [8] 10.1 µM
inactive: [2] | [3] | [9] | [10]
